Screen size: about 5,500 compounds; about 2,000 (36%) were called active. Roughly 18% stayed inconclusive and do not appear here. No stated cut-off is given here; in the data, active means normalized growth mostly below about 0.91 (no sharp cut-off); inconclusive means no clear call, values can overlap the other calls; inactive means mostly above about 0.92. The list shows a part of the results.
Test: chemical genetic growth profiling, strain panel (AID 1159580);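 further: tested at 20 µM; growth read once vehicle control cultures reached saturation at 30 °C; 1 = growth at the plate median or of vehicle wells; lower values mean less growth of the strain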
Conditions: growth OD

Measured: normalized growth

C[C@H](COc1ccccc1)N[C@H](C)[C@H](O)c1ccc(O)cc1
inactive: S. cerevisiae deletion strains, locus YJR043C, strain POL32, active compounds read low 1.04 | S. cerevisiae deletion strains, locus YJR066W, strain TOR1, active compounds read low 0.946 | S. cerevisiae deletion strains, locus YKL009W, strain mrt4, active compounds read low 0.99 | S. cerevisiae deletion strains, locus YKL068W, active compounds read low 0.989 | S. cerevisiae deletion strains, locus YKL085W, strain MDH1 (second series), active compounds read low 0.977 | S. cerevisiae deletion strains, locus YKL085W, strain MDH1, active compounds read low 0.977 | S. cerevisiae deletion strains, locus YKL160W, strain elf1, active compounds read low 0.983 | S. cerevisiae deletion strains, locus YKL190W, strain CNB1, active compounds read low 1 | S. cerevisiae deletion strains, locus YKR001C, strain vps1, active compounds read low 1.01 | S. cerevisiae deletion strains, locus YKR026C, strain gcn3, active compounds read low 0.993 | S. cerevisiae deletion strains, locus YKR091W, strain srl3, active compounds read low 0.995 | S. cerevisiae deletion strains, locus YLL001W, strain dnm1, active compounds read low 0.966 | S. cerevisiae deletion strains, locus YLL026W, active compounds read low 1.01 | S. cerevisiae deletion strains, locus YLL041C, strain sdh2, active compounds read low 0.993 | S. cerevisiae deletion strains, locus YLR027C, strain aat2, active compounds read low 1.01 | S. cerevisiae deletion strains, locus YLR039C, strain RIC1, active compounds read low 0.898 | S. cerevisiae deletion strains, locus YLR058C, strain SHM2, active compounds read low 0.987 | S. cerevisiae deletion strains, locus YLR102C, strain apc9, active compounds read low 0.99 | S. cerevisiae deletion strains, locus YLR113W, strain HOG1, active compounds read low 0.962 | S. cerevisiae deletion strains, locus YLR221C, strain rsa3, active compounds read low 0.974 | S. cerevisiae deletion strains, locus YLR258W, strain gsy2, active compounds read low 0.997 | S. cerevisiae deletion strains, locus YLR262C, strain YPT6 (second series), active compounds read low 0.929 | S. cerevisiae deletion strains, locus YLR262C, strain YPT6, active compounds read low 1.04 | S. cerevisiae deletion strains, locus YLR268W, strain sec22, active compounds read low 0.999 | S. cerevisiae deletion strains, locus YLR320W, strain mms22, active compounds read low 0.97 | S. cerevisiae deletion strains, locus YLR330W, strain CHS5, active compounds read low 0.988 | S. cerevisiae deletion strains, locus YLR342W, strain FKS1 (second series), active compounds read low 1.01 | S. cerevisiae deletion strains, locus YLR342W, strain FKS1, active compounds read low 0.997 | S. cerevisiae deletion strains, locus YLR357W, strain rsc2, active compounds read low 0.95 | S. cerevisiae deletion strains, locus YLR370C, strain arc18, active compounds read low 0.994 | S. cerevisiae deletion strains, locus YLR371W, strain rom2, active compounds read low 0.98 | S. cerevisiae deletion strains, locus YLR384C, strain iki3, active compounds read low 1 | S. cerevisiae deletion strains, locus YLR418C, strain cdc73, active compounds read low 1.01 | S. cerevisiae deletion strains, locus YML016C, strain PPZ1, active compounds read low 0.986 | S. cerevisiae deletion strains, locus YML032C, strain rad52, active compounds read low 0.999 | S. cerevisiae deletion strains, locus YML120C, strain ndi1, active compounds read low 0.985 | S. cerevisiae deletion strains, locus YML124C, strain tub3, active compounds read low 0.983 | S. cerevisiae deletion strains, locus YMR058W, strain fet3, active compounds read low 0.988 | S. cerevisiae deletion strains, locus YMR078C, strain ctf18, active compounds read low 0.985 | S. cerevisiae deletion strains, locus YMR125W, strain sto1, active compounds read low 0.984 | S. cerevisiae deletion strains, locus YMR129W, active compounds read low 0.99 | S. cerevisiae deletion strains, locus YMR205C, strain PFK2, active compounds read low 0.974 | S. cerevisiae deletion strains, locus YMR223W, strain ubp8, active compounds read low 0.96 | S. cerevisiae deletion strains, locus YMR231W, strain pep5, active compounds read low 1 | S. cerevisiae deletion strains, locus YMR307W, strain GAS1, active compounds read low 1.05 | S. cerevisiae deletion strains, locus YNL067W, strain RPL9B, active compounds read low 1 | S. cerevisiae deletion strains, locus YNL071W, strain lat1, active compounds read low 1.01 | S. cerevisiae deletion strains, locus YNL128W, strain TEP1, active compounds read low 0.979 | S. cerevisiae deletion strains, locus YNL183C, strain NPR1, active compounds read low 0.95 | S. cerevisiae deletion strains, locus YNL209W, strain ssb2, active compounds read low 0.994 | S. cerevisiae deletion strains, locus YNL233W, strain BNI4, active compounds read low 0.979 | S. cerevisiae deletion strains, locus YNL248C, strain rpa49, active compounds read low 0.985 | S. cerevisiae deletion strains, locus YNL250W, strain rad50, active compounds read low 0.977 | S. cerevisiae deletion strains, locus YNL271C, strain bni1, active compounds read low 0.993 | S. cerevisiae deletion strains, locus YNL298W, strain CLA4, active compounds read low 0.989 | S. cerevisiae deletion strains, locus YNL307C, strain MCK1, active compounds read low 0.988 | S. cerevisiae deletion strains, locus YNL322C, strain KRE1 (second series), active compounds read low 0.998 | S. cerevisiae deletion strains, locus YNR049C, strain mso1, active compounds read low 0.991 | S. cerevisiae deletion strains, locus YNR052C, strain pop2, active compounds read low 0.987 | S. cerevisiae deletion strains, locus YOL012C, strain htz1 1.14 | S. cerevisiae deletion strains, locus YOL147C, strain pex11, active compounds read low 0.99 | S. cerevisiae deletion strains, locus YOR001W, strain rrp6, active compounds read low 1.01 | S. cerevisiae deletion strains, locus YOR061W, strain CKA2, active compounds read low 0.994 | S. cerevisiae deletion strains, locus YOR069W, strain VPS5, active compounds read low 0.98 | S. cerevisiae deletion strains, locus YOR070C, strain gyp1, active compounds read low 0.993 | S. cerevisiae deletion strains, locus YOR080W, strain dia2, active compounds read low 1 | S. cerevisiae deletion strains, locus YOR083W, strain WHI5, active compounds read low 0.987 | S. cerevisiae deletion strains, locus YOR106W, strain vam3, active compounds read low 0.979 | S. cerevisiae deletion strains, locus YOR136W, strain idh2, active compounds read low 0.999 | S. cerevisiae deletion strains, locus YOR144C, strain elg1, active compounds read low 0.999 | S. cerevisiae deletion strains, locus YOR184W, strain ser1, active compounds read low 1 | S. cerevisiae deletion strains, locus YOR231W, strain MKK1, active compounds read low 0.948 | S. cerevisiae deletion strains, locus YOR265W, strain rbl2, active compounds read low 1.01 | S. cerevisiae deletion strains, locus YOR270C, strain vph1, active compounds read low 0.978 | S. cerevisiae deletion strains, locus YOR290C, strain snf2, active compounds read low 0.938 | S. cerevisiae deletion strains, locus YOR316C, strain cot1, active compounds read low 0.986 | S. cerevisiae deletion strains, locus YPL051W, strain arl3, active compounds read low 0.982 | S. cerevisiae deletion strains, locus YPL055C, strain LGE1, active compounds read low 0.965 | S. cerevisiae deletion strains, locus YPL078C, strain atp4, active compounds read low 0.993 | S. cerevisiae deletion strains, locus YPL106C, strain sse1, active compounds read low 0.948 | S. cerevisiae deletion strains, locus YPL240C, strain hsp82, active compounds read low 1.01 | S. cerevisiae deletion strains, locus YPL256C, strain CLN2, active compounds read low 0.926 | S. cerevisiae deletion strains, locus YPR119W, strain clb2, active compounds read low 0.99 | S. cerevisiae deletion strains, locus YPR141C, strain kar3, active compounds read low 0.975 | S. cerevisiae deletion strains, locus YPR163C, strain tif3, active compounds read low 0.989 | S. cerevisiae deletion strains, locus YPR167C, strain met16, active compounds read low 0.993 | S. cerevisiae deletion strains, strain wtn01, active compounds read low 0.986 | S. cerevisiae strains, strain wild type, active compounds read low 0.993

Reference: PubChem BioAssay AID1159580 (chemical genetic matrix, 2015)
